Counter-ions that a name gives are not always drawn.
Tested on: thyroid hormone receptor (endogenous TRα and TRβ)
Parameters: species or system GH3-TRE-Luc (rat pituitary); GH3-TRE-Luc luciferase reporter, antagonist mode against 1 nM T3, loss of signal, qHTS
Conditions: read-out: Average AC50 (uM) GH3-TRE-Antag, antagonist mode, 1 nM T3, no GH3 cytotoxicity hit, Average AC50 (uM) GH3-TRE-Antag, 24 h

SMILES | AC50 [µM]
N=C(N)NC(=O)c1nc(Cl)c(N)nc1N [Amiloride] | 16.4
OCCOCCN1CCN(C2=Nc3ccccc3Sc3ccccc32)CC1 [Quetiapine fumarate] | 23.5
Nc1ccc2cc3ccc(N)cc3nc2c1 [Proflavin hemisulfate] | 4.93
CCCCCCn1cc[n+](C)c1 [1-Hexyl-3-methylimidazolium trifluoromethanesulfonate] | 52.5
Nc1c2c(nc3ccccc13)CCCC2 [1,2,3,4-Tetrahydro-9-acridinamine hydrochloride] | 92.1
CCCCCC[n+]1ccccc1 [1-Hexylpyridinium chloride] | 71.1
CC(C)c1c(C(=O)Nc2ccccc2)c(-c2ccccc2)c(-c2ccc(F)cc2)n1CC[C@@H](O)C[C@@H](O)CC(=O)O [Atorvastatin] | 0.321
CCCCCCn1cc[n+](C)c1 [1-Hexyl-3-methylimidazolium tetrafluoroborate] | 56.1
CCCCCCCCn1cc[n+](C)c1 [1-Methyl-3-octylimidazolium chloride] | 28.9
CCCCCCCCCCCCOS(=O)(=O)O [Sodium dodecyl sulfate] | > 50
OCCOCCN1CCN(C2=Nc3ccccc3Sc3ccccc32)CC1 [Quetiapine] | 34
